Test [1] can be described thus: NS1 protein of Zika virus - qHTS assay to identify small molecule inhibitors in human HEK 293 cells (AID 1347053). Note: nearly all actives have a fitted effect of over 55% in size. Note: potency is the fitted concentration of half-maximal effect. An outline of the steps:
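TR-FRET signal from two anti-ZIKV NS1 antibodies quantified NS1 in HEK 293 cells 24 h after MR766 infection at MOI = 0.5; compounds were added 1 h before virus. Uninfected cells and infected cells defined the NS1 normalization range.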
(In qHTS, concentration-response curves come from the screen itself.)

Test [2] can be described thus: qHTS of pediatric cancer cell lines to identify multiple opportunities for drug repurposing: Primary screen for TC32 cells (AID 1347089). Note: nearly all actives have a fitted effect of over 60% in size. Note: potency is the fitted concentration of half-maximal effect. An outline of the steps:
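In the primary qHTS, MIPE compounds were tested at 11 concentrations (0.78 nM to 46 µM) and NPC compounds at 8 (0.59 nM to 46 µM) on TC32 cells for 48 h. CellTiter-Glo luminescence gave viability.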

A short description of test [3]: qHTS of pediatric cancer cell lines to identify multiple opportunities for drug repurposing: Primary screen for A673 cells (AID 1347092). Note: nearly all actives have a fitted effect of over 45% in size. Note: potency is the fitted concentration of half-maximal effect. In a few lines: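 48 h compound exposure, A673, 500-1,000 cells/well, 37 degrees C/5% CO2. MIPE: 11-point, 0.78 nM-46 µM; NPC: 8-point, 0.59 nM-46 µM (final). Readout CellTiter-Glo luminescence after 15 min RT.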
Test [4] can be described thus: qHTS of pediatric cancer cell lines to identify multiple opportunities for drug repurposing: Primary screen for BT-37 cells (AID 1347094). Note: potency is the fitted concentration of half-maximal effect. An outline of the steps: (§1)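 Cells seeded at 500-1,000 cells/well in growth media, rested 5 hours at 37 degrees C, 5% CO2, then dosed; MIPE compounds at 11-point (from 0.78 nM) and NPC at 8-point (from 0.59 nM) final concentrations. Viability by CellTiter-Glo luminescence after 48 hours.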

Test [5] is described as follows: qHTS of pediatric cancer cell lines to identify multiple opportunities for drug repurposing: Primary screen for NB-EBc1 cells (AID 1347095). Note: potency is the fitted concentration of half-maximal effect. In a few lines:
as §1

Test [6] in a line: qHTS of pediatric cancer cell lines to identify multiple opportunities for drug repurposing: Primary screen for DAOY cells (AID 1347090). Note: nearly all actives have a fitted effect of over 55% in size. Note: potency is the fitted concentration of half-maximal effect. In a few lines: (§2)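 Eight- or eleven-point concentration series, 48 h treatment at 37 degrees C in growth media; readout CellTiter-Glo luminescence. Potency and efficacy were taken from the concentration-response curves.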
A short description of test [7]: qHTS of pediatric cancer cell lines to identify multiple opportunities for drug repurposing: Primary screen for SJ-GBM2 cells (AID 1347091). Note: potency is the fitted concentration of half-maximal effect. An outline of the steps:
as §2

Test [8] is described as follows: qHTS of pediatric cancer cell lines to identify multiple opportunities for drug repurposing: Primary screen for SK-N-MC cells (AID 1347093). Note: potency is the fitted concentration of half-maximal effect. In a few lines:
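Metabolically active cells were quantified by ATP-dependent luminescence (CellTiter-Glo, 15 min at room temperature) following 48 h treatment. Cells had been plated at 500-1,000 per well and settled for 5 h beforehand.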

The target of test [9] is Tyrosine-protein phosphatase non-receptor type substrate 1 (Homo sapiens) + Leukocyte surface antigen CD47 (Homo sapiens) (UniProt P78324+Q08722). Kind of test: CD47-SIRPalpha protein protein interaction - HTRF assay qHTS validation (AID 1347058; active = well fitted curve in the direction sought with a large enough effect in the signal ratio, not every such curve was filed as active; the % refers to the signal ratio; note: series mostly up to about 38 µM). An outline of the steps: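 Soluble extracellular domains (6His-CD47, Avi-tag-biotinylated SIRPalpha) in PBS pH 7.4 with 0.05% IGEPAL CA-630. Compounds were preincubated 30 min at RT with CD47 and anti-His-Eu, then SIRPalpha and SAV-XL665 were added. TR-FRET 665/615 ratio.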
Sequence of Tyrosine-protein phosphatase non-receptor type substrate 1 (Homo sapiens) + Leukocyte surface antigen CD47 (Homo sapiens) (P78324 whole entry, looked up, the tested form may be a part): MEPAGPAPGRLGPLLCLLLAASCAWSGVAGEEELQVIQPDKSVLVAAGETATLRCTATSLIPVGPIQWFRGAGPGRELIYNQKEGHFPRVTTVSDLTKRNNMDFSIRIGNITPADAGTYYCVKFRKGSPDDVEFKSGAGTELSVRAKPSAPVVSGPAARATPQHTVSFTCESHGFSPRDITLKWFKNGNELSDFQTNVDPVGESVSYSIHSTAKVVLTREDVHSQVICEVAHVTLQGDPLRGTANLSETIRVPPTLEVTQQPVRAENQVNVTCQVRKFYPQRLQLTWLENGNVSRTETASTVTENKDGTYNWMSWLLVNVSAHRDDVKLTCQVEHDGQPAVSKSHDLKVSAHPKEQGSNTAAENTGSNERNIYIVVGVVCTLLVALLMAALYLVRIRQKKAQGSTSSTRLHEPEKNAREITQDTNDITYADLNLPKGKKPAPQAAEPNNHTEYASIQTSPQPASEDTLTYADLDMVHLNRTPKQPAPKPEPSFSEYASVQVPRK
Sequence of Tyrosine-protein phosphatase non-receptor type substrate 1 (Homo sapiens) + Leukocyte surface antigen CD47 (Homo sapiens) (Q08722 whole entry, looked up, the tested form may be a part): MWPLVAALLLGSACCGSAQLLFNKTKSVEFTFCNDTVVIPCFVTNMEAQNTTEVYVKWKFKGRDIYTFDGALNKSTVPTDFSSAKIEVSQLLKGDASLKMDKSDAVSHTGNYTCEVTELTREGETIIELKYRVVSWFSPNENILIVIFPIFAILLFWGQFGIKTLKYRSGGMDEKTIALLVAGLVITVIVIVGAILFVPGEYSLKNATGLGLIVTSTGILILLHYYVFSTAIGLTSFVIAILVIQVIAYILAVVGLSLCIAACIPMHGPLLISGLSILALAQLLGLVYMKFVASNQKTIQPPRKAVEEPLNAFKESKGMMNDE
A general note: Time-resolved FRET reads energy transfer from a long-lived donor to a nearby acceptor.

Test [10] deals with Parathyroid hormone/parathyroid hormone-related peptide receptor (Homo sapiens) (UniProt Q03431). The experiment in a line: qHTS for PTHR1 Agonists: Optimization Screen against the NCGC LOPAC library (AID 1347079).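 Note: GloSensor cAMP luminescence in HEK-293 GP2 cells expressing human PTHR1 with IBMX.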 An outline of the steps:
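HEK-293 GP2 cells, PTHR1 + GloSensor cAMP; 3000 cells/well, o/n. Luciferin + IBMX 0.5mM each (stock), 1 hr 37C. Cpd titration, 1 hr 37C. Lum after 15 min RT. Ctrl M-PTH(1-15) top 10uM.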

“And” between values parts separate entries of the source, which are not always exact repeats. Equal values may be shown once. Results filed as inconclusive are left out. Some structures have more than one record in an assay (separate samples or runs), and their calls can disagree. The source made the active and inactive calls. Unless noted, calls come from the whole dose curve; as a rule, active = well fitted curve in the direction sought with a large enough effect; inconclusive = small, poorly fitted or top-dose-only effect, or another doubt; inactive = no such curve, though single readings can be large; an effect the other way counts as inactive or inconclusive.

Sequence of Parathyroid hormone/parathyroid hormone-related peptide receptor (Homo sapiens) (Q03431 whole entry, looked up): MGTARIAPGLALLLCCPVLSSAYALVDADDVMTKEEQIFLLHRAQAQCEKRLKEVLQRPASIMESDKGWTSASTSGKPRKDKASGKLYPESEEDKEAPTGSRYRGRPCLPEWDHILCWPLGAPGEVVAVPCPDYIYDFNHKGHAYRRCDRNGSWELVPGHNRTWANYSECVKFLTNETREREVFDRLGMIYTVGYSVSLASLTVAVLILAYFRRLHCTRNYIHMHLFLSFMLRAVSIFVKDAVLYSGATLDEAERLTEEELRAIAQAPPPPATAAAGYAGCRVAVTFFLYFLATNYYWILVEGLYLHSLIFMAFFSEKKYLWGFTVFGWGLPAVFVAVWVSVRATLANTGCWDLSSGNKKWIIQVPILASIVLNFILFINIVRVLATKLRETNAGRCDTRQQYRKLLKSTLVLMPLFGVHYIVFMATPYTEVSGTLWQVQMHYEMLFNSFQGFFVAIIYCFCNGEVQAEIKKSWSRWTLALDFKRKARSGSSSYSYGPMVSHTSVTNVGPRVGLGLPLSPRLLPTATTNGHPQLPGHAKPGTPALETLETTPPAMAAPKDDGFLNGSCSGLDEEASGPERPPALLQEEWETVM

Take `CC(C)(C)C(=O)OCOP(=O)(COCCn1cnc2c(N)ncnc21)OCOC(=O)C(C)(C)C`: in test [1], the Potency result was “inactive”. For the same compound, the Potency in [2] is 2.64 µM (active) and 10.4 µM (active); in test [3], 2.11 µM (active) and 743 nM (active); in [4], 3.47 µM (active) and 10.9 µM (active); in test [5], 2.99 µM (active) and 662 nM (active).
On to `Nc1nc(F)nc2c1ncn2[C@@H]1O[C@H](CO)[C@@H](O)[C@@H]1O`, for which the Potency result in test [1] is “inactive and 2.09 µM (active)”; in test [2], 18.7 µM (active) and 2.62 µM (active); in test [6], 1.48 µM (active); in [3] it was 743 nM (active); in [4], 0.863 µM (active); in test [5], 841 nM (active) and 1.05 µM (active).
For `CN(CCOc1ccc(CC2SC(=O)NC2=O)cc1)c1ccccn1` (centres undefined), the Potency result in [1], in test [2], in test [6], in [3], in test [4] and in [5] was “inactive” each time.
On to `CC(=O)CC(c1ccccc1)c1c(O)c2ccccc2oc1=O` (centres undefined), for which the Potency result in [1], in [2], in test [6], in [3], in [4] and in [5] was “inactive” throughout.
`CNCC[C@H](Oc1cccc2ccccc12)c1cccs1`: the Potency result in test [2], in test [7] and in [5] was “inactive” throughout. Further, in test [3], the Potency is 1180 nM (active).
Take `CN1CCCC(n2nc(Cc3ccc(Cl)cc3)c3ccccc3c2=O)CC1` (centres undefined): the Potency entry in test [1] is “inactive”. Further, the Potency is 1.32 µM (active) in [7]; 935 nM (active) in test [3]; 0.833 µM (active) in [8]; 2.43 µM (active) in [4]; 1.18 µM (active) in [5].
As for `COc1cc2ncnc(Nc3cccc(Cl)c3)c2cc1OC`, the Potency entry in test [1] and in test [2] was “inactive” throughout. Besides, in [4], the Potency was 21.7 µM (active).
For the compound `O=C(O)CCn1c2c(c3ccccc31)C[C@H](NS(=O)(=O)c1ccc(F)cc1)CC2`, the Potency entry in test [1], in test [2], in [6], in [3], in [4] and in test [5] was “inactive” throughout.
For the compound `CCC(=O)O[C@]1(C(=O)CCl)[C@@H](C)C[C@H]2[C@@H]3CCC4=CC(=O)C=C[C@]4(C)[C@@]3(F)[C@@H](O)C[C@@]21C`, the Potency entry in test [1], in test [2], in test [6], in test [3], in test [4] and in test [5] was “inactive” each time.
For `N=C(N)c1ccc(OCCCCCOc2ccc(C(=N)N)cc2)cc1`, the Potency result in test [1], in test [7] and in [5] was “inactive” each time. Further, the Potency is 21.1 µM (active) and 14.8 µM (active) in [3]; 33.2 µM (active) in [8].
As for `COc1cc(NCc2ccc3nc(N)nc(N)c3c2C)cc(OC)c1OC`, the Potency is 2.94 µM (active) and 33.3 nM (active) in test [2]; 3.72 µM (active) and 133 nM (active) in [6]; 2.64 µM (active) and 29.9 nM (active) in [7]; 3.72 µM (active) and 168 nM (active) in test [3]; 332 nM (active) and 11.9 nM (active) in [8]; 1.53 µM (active) and 69.2 nM (active) in [4]. Besides, in [5], the Potency was 3.72 µM (active).
As to `Cc1ccnc2c1NC(=O)c1cccnc1N2C1CC1`, the Potency result in [1], in test [2], in [6], in test [3], in test [4] and in test [5] was “inactive” each time.
Turning to `Cc1c(-c2ccc(O)cc2)n(Cc2ccc(OCCN3CCCCCC3)cc2)c2ccc(O)cc12`, the Potency entry in [1], in [2], in test [7], in test [3] and in [4] was “inactive” in each case.
Consider `C[C@@H]1C[C@H]2[C@@H]3CCC4=CC(=O)C=C[C@]4(C)[C@@]3(Cl)[C@@H](O)C[C@]2(C)[C@@]1(OC(=O)c1ccco1)C(=O)CCl`, for which the Potency result in test [1] and in test [2] was “inactive” in each case. For the same compound, the Potency in [6] was 18.7 µM (active); in [3], 590 nM (active); in test [4], 21.7 µM (active); in [5] it was 11.8 µM (active).
For `CC(C)(C)NC(=O)[C@H]1CC[C@H]2[C@@H]3CC[C@H]4NC(=O)C=C[C@]4(C)[C@H]3CC[C@]12C`, the Potency result in test [1] and in test [2] was “inactive” throughout. Also, in test [7], the Potency is 14.8 µM (active).
Turning to `CCc1cc(C(N)=S)ccn1`, the Potency result in test [1], in [2], in [6], in test [3], in test [4] and in [5] was “inactive” throughout.
As to `COc1cc2nc(N3CCCN(C)CC3)nc(NC3CCN(Cc4ccccc4)CC3)c2cc1OC`, the outcome in test [9] and in test [10] was inactive. Besides, the Potency was 20.8 µM (active) in [2]; 18.7 µM (active) in [6]; 3720 nM (active) in [3]; 6.62 µM (active) in test [8]; 13.7 µM (active) in test [4]; 23.5 µM (active) in test [5].
In the case of `CCCCCCNC(=O)n1cc(F)c(=O)[nH]c1=O`, the Potency entry in test [1], in test [6] and in [7] was “inactive” throughout. Besides, in test [5], the Potency was 2.99 µM (active) and 4.18 µM (active).
For the compound `CCCCc1oc2ccc(NS(C)(=O)=O)cc2c1C(=O)c1ccc(OCCCN(CCCC)CCCC)cc1`, the Potency was 11.8 µM (active) in test [1]; 1180 nM (active) in test [3]; 21.1 µM (active) in test [8]; 17.2 µM (active) and 27.6 µM (active) in test [4]. In addition, in [2], the Potency entry is “inactive”.
For the compound `COc1cc2c(Nc3ccc(Br)cc3F)ncnc2cc1OCC1CCN(C)CC1`, the Potency entry in test [1], in [2], in test [7] and in test [5] was “inactive” throughout.
For the compound `O=C(O)c1ccc(-n2nc(-c3ccccc3O)nc2-c2ccccc2O)cc1`, the Potency result in test [1] was “inactive”. Moreover, the Potency in [7] was 20.9 µM (active); in test [4], 24.6 µM (active); in test [5], 8.33 µM (active).
Consider `O=c1cc(O)c(Cl)c[nH]1`, for which the Potency result in [1], in [2], in test [7], in test [4] and in test [5] was “inactive” in each case.
Turning to `O[C@@H](CNC[C@H](O)[C@H]1CCc2cc(F)ccc2O1)[C@@H]1CCc2cc(F)ccc2O1`, the Potency result in [2] and in [6] was “inactive” each time. Further, the Potency was 20.9 µM (active) in test [7], 27.6 µM (active) in test [4] and 21.1 µM (active) in [5].
As to `Cc1onc(-c2ccccc2Cl)c1C(=O)N[C@@H]1C(=O)N2[C@@H]1SC(C)(C)[C@@H]2C(=O)O`, the Potency entry in test [1], in test [2], in test [6], in test [3], in test [4] and in [5] was “inactive” in each case.
Consider `C1CCC(C(CC2CCCCN2)C2CCCCC2)CC1` (centres undefined), for which the Potency in test [1] was 10 µM (active) and 11.8 µM (active); in test [3], 10.6 µM (active) and 23.5 µM (active); in test [4] it was 34.7 µM (active) and 30.6 µM (active); in test [5] it was 26.4 µM (active). The Potency entry in test [2] and in test [6] was “inactive” each time.
Take `C[C@@H](NCCCc1cccc(C(F)(F)F)c1)c1cccc2ccccc12`: the Potency entry in test [1], in test [7], in [3], in test [4] and in [5] was “inactive” in each case.
For `COc1ccc2cc3[n+](cc2c1OC)CCc1cc2c(cc1-3)OCO2`, the Potency entry in test [1] and in test [7] was “inactive” each time. Besides, the Potency was 6.68 µM (active) and 18.7 µM (active) in test [6]; 2.11 µM (active) and 2.35 µM (active) in test [3]; 8.41 µM (active) and 18.7 µM (active) in [8].
On to `COc1ccc(-c2ccc3cc(C(=O)O)ccc3c2)cc1C12CC3CC(CC(C3)C1)C2`, for which the Potency result in test [1], in [2], in [3] and in [4] was “inactive” throughout. In addition, the Potency in [7] is 1.87 µM (active); in [5], 2.35 µM (active).
